“And” between values parts separate entries of the source, which are not always exact repeats. Identical values can stand only once. The whole screen tested about 70,000 compounds, of which about 470 (0.67%) were called active. Entries that show only a call come without a potency. About 18% were inconclusive and are not listed. This is one part of a sample in which actives are shown more often than they occur. Unmarked numbers belong to inactive results. Calls come from the whole dose curve.
Potency is the fitted concentration of half-maximal effect.

The nature of the assay: qHTS Assay for Anthrax Lethal Toxin Internalization. Note: nearly all actives have a fitted effect of over 50% in size. The settings on record: Cells, FRET ratio (460/530); series mostly up to 40 µM. (In general: qHTS replaces the single test concentration by a dilution series.)
Regarding `COc1ccc(Br)c2c1C[C@H](C(=O)O)CC2`, the activity change, negative = inhibition is -10.3% [at 8 µM]. Still for that read-out and setting: in the case of `COC(=O)[C@@H]1CC[C@H](C)[C@@H](c2ccc(C)cc2)N1C(=O)c1ccc(/C=N\OC[C@@H](O)COCc2ccco2)cc1` it was 12.1% [at 8 µM]; in that of `c1cncc(-c2nc(N3CCNCC3)c3ccccc3n2)c1`, “inactive”; in that of `COc1ccccc1N1CCN(C[C@@H]2CN3C(=O)N(C)c4ccccc4C3=N2)CC1`, “inactive”. For the compound `CO[C@@H]1COC(=O)[C@H](Cc2ccccc2)NC(=O)C/C=C\[C@@H](C)[C@H](OC)COC(=O)[C@@H](C)NC(=O)C/C=C\[C@H]1C`, the activity change, negative = inhibition was 5.09% [at 1.6 µM] and -1.18% [at 8 µM]. As to `CC(=O)Oc1ccc(C(=O)Nc2nccs2)cc1`, the activity change, negative = inhibition entry is “inactive”. As to `Nc1cc(OC(=O)c2ccccc2Br)nn1S(=O)(=O)c1ccccc1`, the Potency is 10 µM (active). Take `O=C1[C@H]2[C@H]3[C@H](O)[C@H](O)C/C(=N/OCc4ccccc4)[C@H]3CC[C@@H]2C(=O)N1Cc1ccccc1`: the activity change, negative = inhibition is 0.866% [at 1.6 µM]. The same measure, in the same setting: in the case of `CCCC[C@H]1C(=O)N(c2ccccc2)N(c2ccc(O)cc2)C1=O` it was -4.13% [at 3.58 µM]; in that of `CCCN(C/C=C\I)[C@@H]1CCc2cccc(O)c2C1`, “inactive”.

With `CN(C)CCCn1c2ccccc2c2cnccc21`, the activity change, negative = inhibition is -25.7% [at 8 µM]. On the same count and under the same terms, in the case of `Cc1ccc(Br)cc1` it was “inactive”. On to `COCCn1c(=O)c(-c2cc(F)cc(F)c2)nc2cncnc21`, for which the activity change, negative = inhibition result was “inactive”.

As to `CCOc1ccc(/C(O)=C2/C(=O)C(=O)N(Cc3cccnc3)C2c2ccc(N(C)C)cc2)c(C)c1` (stereo not drawn), the activity change, negative = inhibition entry is “inactive”. Same read-out and setting: with `COCCNC(=O)COc1ccc(C)c(C)c1` the entry was “inactive”; with `O=C(O)c1nccnc1C(=O)Nc1ccc(Br)cn1`, “inactive”; with `Cc1c(C)c2c(c(C)c1O)CC[C@@](C)(CN1CCN(c3cc(N4CCCC4)nc(N4CCCC4)n3)CC1)O2`, “inactive”.

Turning to `COc1ccc(N2C(=O)c3cccc4cccc(c34)C2=O)nn1`, the Potency is 7.94 µM (active). For `Cc1cccc(C(=O)O)c1`, the activity change, negative = inhibition result was “inactive”. Same read-out and setting: with `C[C@@H](N)[C@@H](C)Cc1ccccc1` the figure was -3.08% [at 8 µM].

Turning to `O=C(c1ccncc1)N1CCC2(CCN(Cc3cc(C(F)(F)F)cc(C(F)(F)F)c3)CC2)CC1`, the activity change, negative = inhibition result was “inactive”. The same measure, in the same setting: with `Cc1ccc2oc(=O)ccc2c1` the entry was “inactive”; with `CC(C)=CCC/C(C)=C/CO/N=C1/C[C@@H](O)[C@@H](O)[C@@H]2[C@@H]3C(=O)N(C(C)(C)C)C(=O)[C@H]3CC[C@H]12`, 4.39% [at 1.6 µM]; with `O=C1OCCC=C1[C@@H](O)CCc1ccccc1`, -3.54% [at 1.6 µM]. The same measure, in the same setting: in the case of `NS(=O)(=O)c1cc(C(=O)O)c(Cl)c([N+](=O)[O-])c1Cl` it was -7.65% [at 8 µM]. With `C=C1c2cc(CC)ccc2NC(=O)N1c1ccc(C)cc1`, the Potency is 10 µM (active). Take `CCOC(=O)C1Cn2c(nc3c(c2=O)C(C)(CC)Cc2ccccc2-3)S1` (stereo not drawn): the Potency is 6.31 µM (active). For `CC(=O)N1CCC2(CCCN(Cc3ccccc3)C2)CC1`, the activity change, negative = inhibition entry is “inactive”. With `CCCOC(=O)Nc1ccccc1C(N)=O`, the activity change, negative = inhibition result is “inactive”.

`CC1CCCC(C)N1CCCNC(=O)c1cc2c(=O)n(C)c3ccccc3c2n1C` (stereo not drawn): the Potency was 3.98 µM (active). Take `OCCCNCc1ccccn1`: the activity change, negative = inhibition is 9.72% [at 8 µM]. On the same count and under the same terms, with `CCCCCCOC(=O)NCC(O)c1ccccc1` (stereo not drawn) the entry was “inactive”; with `COC(=O)C1(Cc2ccccc2)C=C2C(=C(C)C(=O)C2C)CN1` (stereo not drawn), “inactive”.

`CCN1CCCC1CNC(=O)c1cc2c(=O)n(C)c3ccccc3c2n1C` (stereo not drawn): the Potency is 10 µM (active). For the compound `CN(C)CCSS(=O)(=O)O`, the activity change, negative = inhibition is -2.2% [at 8 µM]. On to `CC1(C)Cc2ccccc2-c2nc(CN3CCOCC3)[nH]c(=O)c21`, for which the activity change, negative = inhibition entry was “inactive”. Same read-out and setting: with `COc1ccc2c(=O)cc(-c3ccccc3)oc2c1O` the entry was “inactive”; with `Cc1ccnc(N2CCC(C(=O)NC3CCCCCC3)CC2)n1`, “inactive”. Still for that read-out and setting: with `CN1CCN(CCCNC(=O)c2cc3c(=O)oc4ccccc4c3s2)CC1` the entry was “inactive”; with `Cc1cccc(C(=O)O)c1[N+](=O)[O-]`, “inactive”. `COC(=O)C1(C)C=CC2(CCCCC2)N1C(C)=O` (stereo not drawn): the activity change, negative = inhibition result is “inactive”.

For `CCOC(=O)c1nc(N)sc1C(=O)OCC`, the activity change, negative = inhibition entry was “inactive”. Still for that read-out and setting: in the case of `CC(Cc1ccccc1)C(=O)N(C)Cc1ccccc1` (stereo not drawn) it was “inactive”. On the same count and under the same terms, with `Cc1ccccc1S(=O)(=O)Cc1ccc(C(=O)NCCN2CCCCC2C)o1` (stereo not drawn) the entry was “inactive”; with `CC(=O)/C(C)=N\O`, “inactive”. Consider `CC(C)CO`, for which the activity change, negative = inhibition entry is “inactive”. On the same count and under the same terms, with `N#CCCn1c(=O)c(-c2cc(F)cc(F)c2)nc2cnc(Oc3ccccc3)nc21` the entry was “inactive”.

Turning to `COc1ccc(/C=C/NC(=O)Cc2ccc(OC)c(OC)c2)cc1`, the activity change, negative = inhibition is -11.3% [at 8 µM].

Values taken from PubChem BioAssay AID912 (National Center for Advancing Translational Sciences (NCATS), 2007).
